Experimental data reported in PubChem BioAssay (Tox21).
Records with an inconclusive call do not appear. Where a call stands in place of a potency, no number is given. Active and inactive are the calls of the source. Calls follow the shape of the full dose curve.

Biological target: Beta-2 adrenergic receptor (Homo sapiens) (UniProt P07550)
Test: Adrenergic beta2 receptor (ADRB2) small molecule agonists, cell-based qHTS assay (AID 1963593)
How it was run: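 CHO cells stably over-expressing ADRB2 were plated overnight at 37C, then dosed with compounds plus a stimulation mix containing 100uM IBMX and 25uM Ro-20-1724 for 0.5hr at room temperature. cAMP was measured by HTRF competition, 1hr.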
Potency is read from the fitted curve at half-maximal effect.

Sequence of Beta-2 adrenergic receptor (Homo sapiens) (P07550 whole entry, looked up): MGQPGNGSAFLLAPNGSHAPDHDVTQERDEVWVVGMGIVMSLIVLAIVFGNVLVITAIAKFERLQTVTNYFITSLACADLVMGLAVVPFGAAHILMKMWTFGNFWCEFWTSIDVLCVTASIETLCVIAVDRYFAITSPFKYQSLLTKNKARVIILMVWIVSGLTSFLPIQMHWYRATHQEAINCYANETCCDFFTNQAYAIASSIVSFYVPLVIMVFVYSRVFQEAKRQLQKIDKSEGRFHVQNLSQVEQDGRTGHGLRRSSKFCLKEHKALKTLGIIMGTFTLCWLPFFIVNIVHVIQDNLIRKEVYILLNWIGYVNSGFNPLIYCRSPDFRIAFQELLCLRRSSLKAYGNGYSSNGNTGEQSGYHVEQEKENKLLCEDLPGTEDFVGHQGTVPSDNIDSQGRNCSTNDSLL

Structure (SMILES)	Potency
CC(C)(Oc1ccc(Cl)cc1)C(=O)OCCCOC(=O)C(C)(C)Oc1ccc(Cl)cc1	inactive
O=C(N[C@@H](Cc1ccccc1)[C@@H](O)C(=O)N1C[C@@H](O)[C@@H](O)C1)c1cc2cc(Cl)ccc2[nH]1	inactive
CC1CCc2cc(F)cc3c(=O)c(C(=O)O)cn1c23 (stereo unspecified)	inactive
c1ccc(SSc2ccccc2)cc1	inactive
C[C@]12C=CC(=O)C=C1[C@@H](F)C[C@@H]1[C@@H]2[C@@H](O)C[C@@]2(C)[C@H]1CC[C@]2(O)C(=O)CO	inactive
CO/N=C(\C(=O)O)c1csc(NC(=O)CCl)n1	inactive
CCOC(=O)c1cccnc1	inactive
CCOC(=O)CCC(=O)OCC	inactive
O=C(O)c1cc(Cl)cc([N+](=O)[O-])c1Cl	inactive
CCOC(=O)Cc1cccc2ccccc12	inactive
CC(C)(C)C(=O)/C=C/c1ccc(Cl)cc1	inactive
C=CCn1c(=O)n(CC=C)c(=O)n(CC=C)c1=O	inactive
NC(=O)Nc1ccc(Cl)c(Cl)c1	inactive
O=C(CO)[C@@H](O)[C@H](O)[C@@H](O)CO	inactive
CC(C)(C)C(=O)OCOC(=O)[C@@H]1N2C(=O)[C@@H](NC(=O)[C@H](N)c3ccccc3)[C@H]2SC1(C)C	inactive
COc1ccc(OC)c(N=Nc2c(O)ccc3ccccc23)c1	inactive
Oc1cn2c(n1)Nc1ccc(Cl)c(Cl)c1C2	inactive
Cn1c(=O)cc(Oc2ccc(F)cc2F)c2cnc(NCC(C)(C)O)nc21	inactive

Structure (SMILES)	Potency
CCOc1cc(OCC)c(C(=O)CCC(=O)O)cc1OCC	inactive
C/C=C/C=C/COC(=O)C(C)C	inactive
Cc1ccc(S)cc1	inactive
c1ccc(CNc2ncnc3nc[nH]c23)cc1	inactive
C=CC(=O)OCCOC(=O)CCC(=O)O	inactive
Cc1ccsc1C(=CCCN1CCC[C@@H](C(=O)O)C1)c1sccc1C	inactive
CCCCC(CC)COC(=O)CCCCCCCCC(=O)OCC(CC)CCCC (stereo unspecified)	inactive
CCCCOC(=O)C(C)O (stereo unspecified)	inactive
CCCCOC(=O)C(C)Oc1ccc(Oc2ccc(C(F)(F)F)cn2)cc1 (stereo unspecified)	inactive
C[C@]12CCC(=O)C=C1CC[C@@H]1[C@@H]2CC[C@@]2(C)[C@H]1CC[C@]2(O)C(=O)CO	inactive
O=C=NCc1cccc(CN=C=O)c1	inactive
C[N+]1(C)CCCC(OC(=O)C(O)(c2ccccc2)c2ccccc2)C1 (stereo unspecified)	inactive
CC(=O)Nc1ccc(N)cc1	inactive
CC(NN)c1ccccc1 (stereo unspecified)	inactive
CCCn1cnc2c1c(=O)n(CCCCC(C)=O)c(=O)n2C	inactive
CCCCCCCCCCOCC(O)CN (stereo unspecified)	inactive
CC[C@H](NC(C)C)[C@H](O)c1ccc(O)c2[nH]c(=O)ccc12	1.7 nM (active)
CC(C)Cc1ccc(C(C)C(=O)OCc2ccccn2)cc1 (stereo unspecified)	inactive
